Measurements as given in PubChem BioAssay (NCI).
This is part of a sample that, as a whole, favours compounds with a hit. Of some 83,000 tested, about 20% had one in any assay.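 Plates (96-well) were seeded with cells, treated with compound at one concentration, and incubated for 48 hours before percent growth was determined.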 A number with no mark means an inactive call. Calls of active or inactive are those of the source. How the source made its calls: active means growth percent below 10; inactive means the rest.

Legend:
Experiment in all cases: NCI-60 one-dose screen, 48 h (100 = growth as untreated, 0 = no growth, -100 = all killed)
Details in all cases: 10 µM unless noted
SR leukemia = test system: SR leukemia
RPMI-8226 leukemia = test system: RPMI-8226 leukemia
OVCAR-8 ovarian = test system: OVCAR-8 ovarian
OVCAR-5 ovarian = test system: OVCAR-5 ovarian
OVCAR-4 ovarian = test system: OVCAR-4 ovarian
SK-OV-3 ovarian = test system: SK-OV-3 ovarian
IGROV1 ovarian = test system: IGROV1 ovarian
HS 578T breast = test system: HS 578T breast
NCI/ADR-RES ovarian = test system: NCI/ADR-RES ovarian
T-47D breast = test system: T-47D breast
BT-549 breast = test system: BT-549 breast
SW-620 colon = test system: SW-620 colon
MCF7 breast = test system: MCF7 breast
HCT-116 colon = test system: HCT-116 colon
HCC-2998 colon = test system: HCC-2998 colon
MDA-MB-435 melanoma = test system: MDA-MB-435 melanoma
KM12 colon = test system: KM12 colon

| Compound | growth (SR leukemia) | growth (RPMI-8226 leukemia) | growth (OVCAR-8 ovarian) | growth (OVCAR-5 ovarian) | growth (OVCAR-4 ovarian) | growth (SK-OV-3 ovarian) | growth (IGROV1 ovarian) | growth (HS 578T breast) | growth (NCI/ADR-RES ovarian) | growth (T-47D breast) | growth (BT-549 breast) | growth (SW-620 colon) | growth (MCF7 breast) | growth (HCT-116 colon) | growth (HCC-2998 colon) | growth (MDA-MB-435 melanoma) | growth (KM12 colon) |
| --- | --- | --- | --- | --- | --- | --- | --- | --- | --- | --- | --- | --- | --- | --- | --- | --- | --- |
| O=C1c2c(c3c4cccnc4[nH]c3c3ccc4ccccc4c23)C(=O)N1CCN1CCOCC1 | 21.8% | 42.5% | 47.2% | 98.3% | 84.4% | 86.9% | 57.7% | 82.1% | 47% | 65.5% | 65.6% | 47.1% | 15.9% | 58.1% | 82% | – | – |
| COc1ccc(CCN2C(=O)CSC2=S)cc1OC | 64.6% | 32.8% | 98.6% | 104% | 100% | 99.1% | 102% | – | 101% | 52.7% | 110% | 57.9% | 29.3% | 99.6% | 111% | 93.6% | 16.6% |
| Cc1csc(Nc2cccc(Nc3nc(C)cs3)c2)n1 | 63.9% | 62.3% | 82.7% | 92% | 66.8% | 98.7% | 76.6% | 85.3% | 66.9% | 36.1% | 73.7% | 88.6% | 73.3% | – | 90.3% | 82.1% | 87.8% |
| CCOC(=O)c1ccc(N/C=C/C(=O)c2ccccc2)cc1 | 87.8% | 100% | 102% | 101% | 105% | 113% | 110% | 113% | 103% | 84.6% | 114% | 100% | 88.2% | 96.5% | 109% | 92.7% | 98.5% |
| O=C(NCCCCCCNC(=O)c1c2c(nc3ccccc13)-c1cccnc1SC2)c1c2c(nc3ccccc13)-c1cccnc1SC2 | 89.7% | 58.9% | 78.2% | 57.9% | 79.6% | 85.7% | 43.7% | 83.2% | 77.2% | 79.7% | – | 39.2% | 76.1% | 66.3% | 44.6% | 56.8% | 74.7% |
| CCN1CCN(c2cc(C(=O)Nc3nc4ccc(Oc5ccnc(C(=O)NC)c5)cc4s3)cc(C(F)(F)F)c2)CC1 | -3.58% (active) | 33% | 92.4% | 101% | 67.9% | 109% | 95.8% | – | 99.6% | 72% | 149% | 77.5% | 51.9% | 57.9% | 90.3% | 68.6% | 56.9% |
| COc1ccc(C(=O)n2cc(C=O)c3ccccc32)cc1 | 65.5% | 98.2% | 96.4% | 102% | 111% | 133% | 93.4% | – | 94.7% | 106% | 100% | 90% | 82.1% | 91.3% | 104% | 88.8% | 102% |
| O=C1c2c(c3c4cccnc4[nH]c3c3ccc4ccccc4c23)C(=O)N1CCN1CCNCC1 | -6.6% (active) | 74.3% | 50.8% | 113% | 105% | 101% | 51.7% | 107% | 81.4% | 99.2% | 102% | 55.9% | 27.8% | 36.6% | 81.8% | 89.9% | 73.6% |
| Cc1cnc2nc(NN)[nH]n12 | 101% | 104% | 98% | 101% | 104% | 102% | 97.6% | – | 104% | 98.4% | 111% | 103% | 92.6% | 98.9% | 108% | 99.7% | 100% |
| C#CCOc1ccc(/C=N/Nc2nc(-c3cc4cc(Br)cc(Br)c4oc3=O)cs2)cc1 | 71% | 97.1% | 100% | 102% | 83.1% | 104% | 98.9% | 91.3% | 94.9% | 88.6% | – | 104% | 65.9% | 91.8% | 108% | 91.8% | 88% |
| CN1CCN(c2ccc(C(=O)/C=C/c3ccc(Cl)c(C(F)(F)F)c3)cc2)CC1 | 2.99% (active) | 3.06% (active) | 55% | 79.7% | 66% | 105% | 78.1% | – | 64.4% | 29.6% | 109% | 1.29% (active) | 7.85% (active) | 16.1% | 33.7% | 13.7% | 27.3% |
| COc1cc(C(=O)c2cc(C(C)=O)c3c4ccccc4ccn23)cc(OC)c1OC | 16.8% | 52.3% | 62.9% | 69.9% | 69.1% | 56.2% | 52.6% | 40.5% | 27.9% | 24.8% | 59% | 44.5% | 34.2% | 42.2% | 62.9% | – | 43.9% |
| O=C1Nc2cc(OC(F)(F)F)ccc2Oc2ccc(-c3ccnc(N4CC[C@H](O)C4)c3)cc21 | -6.83% (active) | 17% | -14.4% (active) | 25.5% | 48.5% | 27.1% | 16.8% | 24.5% | 9.76% (active) | 62.3% | -18.7% (active) | -19.3% (active) | 0.967% (active) | – | 0.963% (active) | -57.3% (active) | -12.9% (active) |
| CCn1c2ccc(/C=N/OCCCN(C)C)cc2c2cc(/C=N/OCCCN(C)C)ccc21 | -40.8% (active) | -15.9% (active) | -5.7% (active) | 31.1% | 52.7% | 109% | -52.8% (active) | 73.8% | 9.38% (active) | 105% | 60.9% | -47.3% (active) | -92% (active) | -72.2% (active) | -49.4% (active) | – | – |
| C[C@@H]1C[C@H]2C(=O)OCC(NC(=O)[C@H](Cc3cc(F)cc(F)c3)NC(=O)Nc3ccc(Cl)cc3F)C(=O)N3CCC[C@H]3C(=O)N3CCCC[C@H]3C(=O)N[C@@H](C)C(=O)N2C1 (stereo not given in full) | 21.8% | 12.8% | 20% | 31.9% | 23.6% | 27.5% | 40.5% | 32.7% | 24% | 28.8% | 21.4% | 37.7% | 12.6% | -6.65% (active) | 15.8% | 19.9% | 36.1% |
| C#CCOc1ccc(/C=N/Nc2nc(-c3cc(Cl)ccc3Cl)cs2)cc1 | 87.8% | 76.8% | 93.5% | 99.5% | 52.8% | 97.9% | 64.4% | 98.3% | 95% | 37.4% | – | 93.9% | 9.62% (active) | 86.6% | 95.8% | 102% | 72.5% |
| CCN(CC)CCN1C(=O)c2c(c3c4cccnc4[nH]c3c3ccc4ccccc4c23)C1=O | 3.65% (active) | 73.1% | 62.3% | 111% | 102% | 64.4% | 55% | – | 55.5% | 66% | 85.8% | 53.4% | 17.4% | 63.1% | 77.8% | 87.6% | 81.8% |
| C(=C(\C1=NCCN1)n1cnc2ccccc21)/c1cccc2ccccc12 | 84.7% | 87.2% | 95.8% | 81.4% | 93.3% | 89% | 89.7% | 92.9% | 96.8% | 82.4% | 107% | 102% | 57.3% | 88% | 92.9% | 74% | 42.5% |
